A number with no mark means an inactive call. Inconclusive results are not listed. The source made the active and inactive calls. Unless noted, the call rests on the fitted dose curve; in most records, active means well fitted curve in either direction with a large enough effect (not every such curve was filed as active); inconclusive means small, poorly fitted or top-dose-only effect, or another doubt; inactive means flat fitted curve, though single readings scatter.

The results in this text go back to PubChem BioAssay (NCATS).

Assay [1] concerns the target Lysosomal acid glucosylceramidase (Homo sapiens) (UniProt P04062). Kind of assay: Glucocerebrosidase-p2 (AID 348; in the data active means potency below about 10 µM; further: potency means the concentration at half of the fitted maximal effect). As to conditions: purified GBA, blue fluorogenic substrate, 40 min. The procedure, abridged: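 Normal human glucocerebrosidase (0.2 nM) with blue fluorogenic substrate (80 uM final) in citrate/phosphate pH 5.9 with 10mM sodium taurocholate, 0.01% tween-20; 40 min RT, NaOH/glycine stop; fluorescence Ex 365/Em 440; AC50 from a titration from 0.6 nM upwards.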

The nature of assay [2]: AP1 Signaling Pathway (AID 357).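 Further: ME-180 reporter cells stimulated with EGF at its EC50 level; on the % scale 0 is the no-effect control and ±100 the full control effect.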 Particulars: ME-180 AP-1-bla reporter, EGF-induced, beta-lactamase ratio, 5 h; at 7.69 µM (top of the series) unless noted. The procedure, abridged:
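Beta-lactamase reporter under AP-1 response element, ME-180 background. Stimulus: EC50 EGF. Compound exposure 5 h, 37 °C. Detection: CCF4, 2.5 h RT, 460/530 nm. Values: AC50 from titration.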

A short description of assay [3]: NFAT Signaling Pathway (AID 444).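 Further: carbachol stimulus at about its EC50 of 1 µM final; on the % scale 0 is the no-effect control and ±100 the full control effect.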 As to conditions: Jurkat NFAT-bla M1, carbachol, beta-lactamase ratio, 5 h; at 7.69 µM (top of the series) unless noted. The procedure, abridged: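 Jurkat cells carrying an NFAT-driven β-lactamase reporter and co-transfected muscarinic M1 receptor were treated with compound plus carbachol (1 uM final, an EC50 level) for 5 h at 37 °C. CCF4 loading followed for 1 h at RT; 460/530 nm ratio gave %activity.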

Assay [4] in a line: Stat Signaling Pathway (AID 446).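 Further: ME-180 cervical cancer cells given 40 pM IL-6 alongside compound; SIE-controlled beta-lactamase reporter measured as 460/530 nm FRET emission ratio; on the % scale 0 is the no-effect control and ±100 the full control effect.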 As to conditions: ME-180 (cervical carcinoma) SIE beta-lactamase reporter, IL-6 stimulated, 5 h; at 7.69 µM (top of the series) unless noted. The procedure, abridged:
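Emission at 460 and 530 nm (excitation 405 nm) reports SIE-controlled beta-lactamase in ME-180 cells. Cells received compound with 40 pM IL-6 for 5 hrs at 37 C; data scaled between 300 pM IL-6 and 125 nM JAK-inhibitor controls.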

Assay [5] deals with Glucocorticoid receptor (Homo sapiens) (UniProt P04150). Kind of assay: GR-GFP Redistribution (AID 450;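 active means compounds whose dose series gives a full or clear partial fitted curve of increased nuclear translocation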; further: potency means the concentration at half of the fitted maximal effect). As to conditions: U2OS GR-GFP nuclear translocation, laser cytometry, 2 h.
Sequence of Glucocorticoid receptor (Homo sapiens) (P04150 whole entry, looked up, the tested form may be a part): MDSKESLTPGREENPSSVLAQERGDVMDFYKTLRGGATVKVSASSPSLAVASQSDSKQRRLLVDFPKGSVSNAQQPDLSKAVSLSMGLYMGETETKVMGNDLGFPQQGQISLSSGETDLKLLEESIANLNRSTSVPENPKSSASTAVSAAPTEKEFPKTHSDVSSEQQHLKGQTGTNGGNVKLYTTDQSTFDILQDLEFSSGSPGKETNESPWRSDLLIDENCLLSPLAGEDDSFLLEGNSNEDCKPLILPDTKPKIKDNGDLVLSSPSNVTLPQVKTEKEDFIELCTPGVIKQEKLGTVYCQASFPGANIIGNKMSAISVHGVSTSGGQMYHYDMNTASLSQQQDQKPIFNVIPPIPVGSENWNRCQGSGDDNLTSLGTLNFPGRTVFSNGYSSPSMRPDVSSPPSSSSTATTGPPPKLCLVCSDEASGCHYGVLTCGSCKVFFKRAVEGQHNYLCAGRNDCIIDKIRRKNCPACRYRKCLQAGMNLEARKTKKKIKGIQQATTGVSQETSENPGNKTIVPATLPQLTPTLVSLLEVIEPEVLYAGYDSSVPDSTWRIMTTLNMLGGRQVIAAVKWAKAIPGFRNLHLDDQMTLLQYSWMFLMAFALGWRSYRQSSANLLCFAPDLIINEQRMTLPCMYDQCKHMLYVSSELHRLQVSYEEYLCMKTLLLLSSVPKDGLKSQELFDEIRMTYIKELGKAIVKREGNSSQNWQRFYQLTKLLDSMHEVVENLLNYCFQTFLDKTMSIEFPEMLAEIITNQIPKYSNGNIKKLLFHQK
Assay [6] concerns the target Mitogen-activated protein kinase 10 (Mus musculus) (UniProt Q61831). In words: JNK3 AlphaScreen Assay (AID 530).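 Further: kinase came from lysate of stimulated human HepG2 cells; signal reports phosphorylation of biotinylated GST-cJun 1-79 at Ser73 with 10 µM ATP; on the % scale 0 is the no-effect control and ±100 the full control effect.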 Particulars: JNK3 lysate, c-Jun phosphorylation; series mostly up to 57.1 µM. The procedure, abridged:
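Biotinylated GST-cJun(1-79) served as substrate for JNK3 in HepG2 lysates stimulated with IL-1beta and TNF-alpha. ATP was 10 uM final, pH 7.6. Ser73 phosphorylation was quantified by AlphaScreen (680 nm excitation).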
On the technique in general: Bead proximity is the source of the signal in Alpha formats.

Assay [7] deals with 3',5'-cyclic-AMP phosphodiesterase 4B (Homo sapiens) (UniProt Q07343). In words: qHTS Assay for Inhibitors of PDE-IV (AID 607; active means well fitted activation curve with a large enough effect in the main read-out, with a control signal flat, not every such curve was filed as active; further: % of control where 0% means no effect). As to conditions: HEK293 ACTOne CNG channel cells, membrane potential fluorescence; series mostly up to 22.9 µM. Put shortly: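 The readout is membrane depolarisation from a cAMP-sensing CNG channel, detected with a potential dye at ex 535/em 590. Cells were HEK293-derived (endogenous PDE-IV) at 1000 cells/well, titrated up to 22.9 uM final.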
Sequence of 3',5'-cyclic-AMP phosphodiesterase 4B (Homo sapiens) (Q07343 whole entry, looked up): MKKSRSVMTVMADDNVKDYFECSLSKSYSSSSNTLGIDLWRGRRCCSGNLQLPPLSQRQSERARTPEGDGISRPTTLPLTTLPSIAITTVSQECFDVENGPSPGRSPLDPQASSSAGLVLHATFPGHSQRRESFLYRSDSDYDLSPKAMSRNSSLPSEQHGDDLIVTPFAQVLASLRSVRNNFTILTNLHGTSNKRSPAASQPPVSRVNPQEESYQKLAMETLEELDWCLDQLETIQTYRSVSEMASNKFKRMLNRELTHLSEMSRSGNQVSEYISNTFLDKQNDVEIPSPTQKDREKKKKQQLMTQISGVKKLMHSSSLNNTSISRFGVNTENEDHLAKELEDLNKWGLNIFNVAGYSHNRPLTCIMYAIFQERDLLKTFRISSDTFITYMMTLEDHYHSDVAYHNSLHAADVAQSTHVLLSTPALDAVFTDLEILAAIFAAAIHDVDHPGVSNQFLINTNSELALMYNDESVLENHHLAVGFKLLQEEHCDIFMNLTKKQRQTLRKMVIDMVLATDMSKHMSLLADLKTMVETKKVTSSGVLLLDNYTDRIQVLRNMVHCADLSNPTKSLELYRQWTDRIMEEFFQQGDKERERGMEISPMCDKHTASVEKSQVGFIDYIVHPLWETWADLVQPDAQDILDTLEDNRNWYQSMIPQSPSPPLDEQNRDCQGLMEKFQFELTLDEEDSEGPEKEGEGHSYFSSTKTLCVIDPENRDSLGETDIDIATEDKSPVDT
(In general: qHTS replaces the single test concentration by a dilution series.)

In assay [8] the target is Cytochrome P450 3A4 (Homo sapiens) (UniProt P08684). Kind of assay: qHTS Assay for Activators of Cytochrome P450 3A4 (AID 885; active means well fitted curve in the direction sought with a large enough effect; an effect the other way counts as inactive or inconclusive; further: nearly all actives have a fitted effect of over 65% in size). Particulars: recombinant CYP3A4, Luciferin-PPXE luminescence, 60 min; series mostly up to 57.1 µM. Put shortly: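 Activators are scored by enhanced luminescence from CYP3A4 conversion of luciferin-PPXE (25uM, equal to KM) to luciferin, after 60 min at RT with an NADPH-regenerating system.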
Sequence of Cytochrome P450 3A4 (Homo sapiens) (P08684 whole entry, looked up): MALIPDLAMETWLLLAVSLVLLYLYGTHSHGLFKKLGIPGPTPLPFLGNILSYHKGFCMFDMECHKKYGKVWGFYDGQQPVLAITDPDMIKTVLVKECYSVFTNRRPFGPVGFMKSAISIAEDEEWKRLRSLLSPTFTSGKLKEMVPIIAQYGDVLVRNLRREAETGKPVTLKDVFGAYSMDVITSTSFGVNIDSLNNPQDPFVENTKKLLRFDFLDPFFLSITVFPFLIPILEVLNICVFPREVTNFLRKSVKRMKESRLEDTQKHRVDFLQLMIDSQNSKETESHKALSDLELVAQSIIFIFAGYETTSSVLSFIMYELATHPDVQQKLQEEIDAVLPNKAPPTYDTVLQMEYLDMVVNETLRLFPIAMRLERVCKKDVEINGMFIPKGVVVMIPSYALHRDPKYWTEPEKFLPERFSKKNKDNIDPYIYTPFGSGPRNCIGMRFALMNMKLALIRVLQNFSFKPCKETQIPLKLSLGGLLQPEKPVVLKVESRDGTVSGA

The target of assay [9] is Cytochrome P450 1A2 (Homo sapiens) (UniProt P05177). In words: p450-cyp1a2 (AID 410; calls by dose curve; further: potency means the concentration at half of the fitted maximal effect;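 on activity change, negative = inhibition: -100% = full effect of reference inhibitor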). Particulars: recombinant CYP1A2, luciferin-ME demethylation, luminescence; series mostly up to 11.4 µM. Put shortly:
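20nM CYP1A2, 100uM Luciferin-ME (=Km), 100mM KPO4; cpd 10 min RT; +NADPH regen, 60 min RT; stop/detect 20 min; luminescence. Normalized to furafylline 57 uM = full inhibition.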

Assay [10] concerns the target Glucocorticoid receptor (Homo sapiens) (UniProt P04150). Kind of assay: GR-EFC Redistribution (AID 451; calls by dose curve; further: potency means the concentration at half of the fitted maximal effect). Particulars: CHO-K1 GR-EFC translocation, beta-gal luminescence, 2 h. Put shortly: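 CHO-K1 cells stably expressing nuclear-localized β-gal enzyme acceptor and GR fused C-terminally to the enzyme donor fragment; ligand-driven nuclear translocation restores β-gal by complementation. Compounds titrated up to 46 uM final, 2 h at 37 °C; luminescence read.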

Assay [11] addresses Cytochrome P450 2C19 (Homo sapiens) (UniProt P33261). Kind of assay: qHTS Assay for Inhibitors and Substrates of Cytochrome P450 2C19 (AID 899; active means well fitted curve in the direction sought with a large enough effect; an effect the other way counts as inactive or inconclusive; further: nearly all actives have a fitted effect of over 60% in size; further: potency means the concentration at half of the fitted maximal effect). Particulars: recombinant CYP2C19, luciferin-H EGE luminescence; series mostly up to 11.4 µM. Put shortly:
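NADPH-dependent conversion of Luciferin-H EGE (10uM, at KM) by 5nM enzyme in 50mM KPO4, 60 min at 37C following 10 min compound preincubation. Stopped with luciferin detection buffer; luminescence read after 20 min.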

Sequence of Cytochrome P450 1A2 (Homo sapiens) (P05177 whole entry, looked up): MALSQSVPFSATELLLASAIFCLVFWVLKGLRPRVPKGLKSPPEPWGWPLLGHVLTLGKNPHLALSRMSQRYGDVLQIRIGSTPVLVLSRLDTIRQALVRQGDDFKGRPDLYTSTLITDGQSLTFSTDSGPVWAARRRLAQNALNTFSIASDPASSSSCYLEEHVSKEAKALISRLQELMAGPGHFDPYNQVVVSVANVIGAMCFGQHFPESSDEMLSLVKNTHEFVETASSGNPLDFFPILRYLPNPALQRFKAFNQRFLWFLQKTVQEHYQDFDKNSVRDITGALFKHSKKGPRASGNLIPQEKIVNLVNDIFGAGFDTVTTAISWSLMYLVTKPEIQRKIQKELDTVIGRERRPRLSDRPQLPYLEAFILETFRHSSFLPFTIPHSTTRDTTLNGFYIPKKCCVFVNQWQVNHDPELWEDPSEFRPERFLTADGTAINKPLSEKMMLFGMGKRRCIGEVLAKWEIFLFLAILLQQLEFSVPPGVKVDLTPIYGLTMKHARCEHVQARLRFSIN
Sequence of Cytochrome P450 2C19 (Homo sapiens) (P33261 whole entry, looked up): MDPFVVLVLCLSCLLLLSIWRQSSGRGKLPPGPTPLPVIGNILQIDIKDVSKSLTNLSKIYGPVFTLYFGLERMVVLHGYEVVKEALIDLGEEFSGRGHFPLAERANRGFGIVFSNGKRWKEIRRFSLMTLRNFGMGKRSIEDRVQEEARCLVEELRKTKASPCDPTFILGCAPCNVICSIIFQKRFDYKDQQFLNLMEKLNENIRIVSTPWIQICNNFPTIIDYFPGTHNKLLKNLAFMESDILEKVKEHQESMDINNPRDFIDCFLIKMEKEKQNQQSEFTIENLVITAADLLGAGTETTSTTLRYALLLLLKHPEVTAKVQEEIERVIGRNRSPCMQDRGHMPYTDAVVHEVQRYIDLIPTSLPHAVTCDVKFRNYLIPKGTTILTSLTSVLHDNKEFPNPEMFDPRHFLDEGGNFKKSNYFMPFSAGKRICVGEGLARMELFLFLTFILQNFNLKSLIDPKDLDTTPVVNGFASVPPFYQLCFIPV
Sequence of Lysosomal acid glucosylceramidase (Homo sapiens) (P04062 whole entry, looked up): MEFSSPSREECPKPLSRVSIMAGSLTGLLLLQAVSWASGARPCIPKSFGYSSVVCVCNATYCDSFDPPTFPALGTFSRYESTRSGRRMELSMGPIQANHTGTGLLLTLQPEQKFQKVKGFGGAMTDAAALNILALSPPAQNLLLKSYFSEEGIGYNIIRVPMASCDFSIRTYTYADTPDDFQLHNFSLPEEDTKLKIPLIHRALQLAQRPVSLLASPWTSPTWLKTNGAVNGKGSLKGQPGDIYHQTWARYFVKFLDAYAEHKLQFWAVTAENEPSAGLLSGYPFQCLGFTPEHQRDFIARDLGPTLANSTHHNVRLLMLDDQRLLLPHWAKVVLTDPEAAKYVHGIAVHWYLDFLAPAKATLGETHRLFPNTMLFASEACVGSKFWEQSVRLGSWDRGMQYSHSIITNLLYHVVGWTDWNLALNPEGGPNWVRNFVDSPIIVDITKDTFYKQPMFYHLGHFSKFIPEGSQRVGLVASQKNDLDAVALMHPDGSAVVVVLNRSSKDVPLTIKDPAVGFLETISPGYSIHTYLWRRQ

Turning to `CCNC(C)(C)[C@@H](SS)c1ccc(Br)cc1`, the Potency in assay [1] was over 11.4 µM; in assay [5], over 46 µM. Further, the activity change, negative = inhibition in [2] was 5.96%; in [3] it was 11.8%; in [6], -0.59% [at 11.4 µM]. For the same compound, in assay [4], the activity, negative = inhibition is -1.19%. Moreover, the compound was called inactive in assay [7]. Moreover, in assay [8], the activity change, positive = activation is -31.2% [at 11.4 µM].
On to `CC[C@]1(OC(=O)CN)C(=O)OCc2c1cc1n(c2=O)Cc2cc3ccccc3nc2-1`, for which the Potency in assay [1] was over 11.4 µM; in assay [5], over 46 µM; in [10] it was over 9.22 µM. For the same compound, the values for the activity change, negative = inhibition in [9] and in assay [6] were -17.6% [at 2.29 µM] and -1.42% [at 11.4 µM], respectively. Besides, the call in assay [7] was inactive.
On to `Nc1ccccc1O.O.O=C(O)[C@H]1[O][Sb][O][C@H]1C(=O)O`, for which the Potency in assay [1] was over 11.4 µM; in assay [5] it was over 46 µM; in [10] it was over 9.22 µM. In addition, the activity change, negative = inhibition in assay [9] is -23.1% [at 2.29 µM]; in assay [3], -17.5%; in assay [6], -2.79% [at 11.4 µM]. For the same compound, in assay [4], the activity, negative = inhibition was 8.88%. Moreover, the call in assay [7] was inactive.
On to `CC[C@@](O)(C(=O)O)c1cc2n(c(=O)c1CO)Cc1cc3ccccc3nc1-2`, for which the values for the Potency in assay [1] and in assay [10] were over 11.4 µM and over 9.22 µM, respectively. The activity change, negative = inhibition in assay [2] was 0.967%; in assay [3], -9.59%. In addition, the activity, negative = inhibition in assay [4] is -0.155%. In assay [7], the compound was called inactive. The activity change, positive = activation in assay [8] is -36.6% [at 11.4 µM].
`O=C(N1CCOCC1)C1(c2ccccc2)CCNCC1`: the figures for the Potency in assay [1], in assay [5] and in assay [10] were over 11.4 µM, over 46 µM and over 9.22 µM, respectively. Further, the activity change, negative = inhibition in [2] was -2.66%; in assay [6], 3.92% [at 11.4 µM]. Moreover, the activity, negative = inhibition in [4] was 8.97%. Also, the compound was classed as inactive in assay [7].
On to `COC1=C(C)C(=O)c2c(c(COC(N)=O)c3n2C[C@@H]2[C@@H]3N2C)C1=O` (stereo partly drawn), for which the figures for the Potency in assay [1], in assay [5] and in assay [10] were over 11.4 µM, over 46 µM and over 9.22 µM, respectively. Moreover, the activity change, negative = inhibition in assay [6] was -0.1% [at 11.4 µM]. Further, the outcome in assay [7] was inactive.
On to `NNc1c(C(N)=O)c2c(N)ncnc2n1[C@@H]1O[C@H](CO)[C@@H](O)[C@@H]1O`, for which the Potency in [1] was over 11.4 µM. Also, the activity change, negative = inhibition is -11.2% [at 2.29 µM] in [9], 6.43% in [3] and -2.85% [at 11.4 µM] in [6]. The outcome in assay [7] was inactive. Further, the Potency result in [11] was “inactive”.
With `CS(=O)(=O)O[C@H]1CN2CCC1CC2`, the Potency in assay [1] was over 11.4 µM; in [5], over 46 µM; in assay [10] it was over 9.22 µM. Besides, in [9], the Potency entry was “inactive”. In addition, the activity change, negative = inhibition is -10.5% in [3] and 2.61% [at 11.4 µM] in assay [6]. Besides, the activity, negative = inhibition in [4] was -2.65%. Further, the compound was called inactive in assay [7].
For `O=C(Nc1ccc([As](=O)(O)O)cc1)Nc1cccc(Cl)c1Cl`, the Potency in assay [1] is over 11.4 µM; in assay [5], over 46 µM; in assay [10], over 9.22 µM. Also, the activity change, negative = inhibition in assay [2] was -0.577%; in assay [3] it was 6.56%; in [6], 0.483% [at 11.4 µM]. In assay [7], the call was inactive.
In the case of `ClCC[N+]12CC[N+](CCCl)(CC1)C2` (tested in a mixture with another compound), the Potency in assay [1] was over 11.4 µM. Further, the values for the activity change, negative = inhibition in assay [2], in [3] and in [6] were 1.69%, -23.8% and 2.18% [at 11.4 µM], respectively. Besides, the activity, negative = inhibition in [4] was 3.41%. For the same compound, the compound was called inactive in [7].
`Cc1ccc(S(=O)ON2CCC(C(=O)O)(c3ccccc3)CC2)cc1` (stereo not drawn): the Potency in assay [1] was over 11.4 µM; in assay [5], over 46 µM. The activity change, negative = inhibition in [2] is -1.29%; in [3] it was 5.73%; in assay [6], 5.44% [at 11.4 µM]. In assay [4], the activity, negative = inhibition was 8.69%. The outcome in assay [7] was inactive. For the same compound, the Potency result in [11] is “inactive”.
On to `COc1cc2c(cc1O)C[C@@H]1c3c(cc(O)c(OC)c3-2)CCN1C`, for which the Potency in [1] was over 11.4 µM; in [9] it was 3.98 µM (active); in assay [5], over 46 µM; in assay [10] it was over 9.22 µM. Besides, the activity change, negative = inhibition in [3] was -0.493%. In assay [4], the activity, negative = inhibition was 0.101%. For the same compound, the call in assay [7] was inactive.
Take `O=C(O)[C@@H]1[C@H](C(=O)O)[C@]2(Cl)C(Cl)=C(Cl)[C@@]1(Cl)C2(Cl)Cl`: the Potency in [1] was over 11.4 µM; in [10], over 9.22 µM. Further, the Potency entry in assay [9] was “inactive”. For the same compound, the activity change, negative = inhibition in [3] is 11.1%; in assay [6] it was 0.126% [at 11.4 µM]. In [4], the activity, negative = inhibition was 3.47%. The compound was called inactive in [7].
`O=C(c1ccccc1)[C@H]1[C@H](c2ccccc2[N+](=O)[O-])N1C1CCCCC1` (stereo partly drawn): the Potency in [1] was over 11.4 µM; in [9] it was 0.631 µM (active); in [5] it was over 46 µM. In assay [6], the activity change, negative = inhibition was -6.49% [at 11.4 µM]. In [7], the call was inactive. Moreover, the activity change, positive = activation in [8] is -50.5% [at 11.4 µM].
On to `CSC([N-]/N=C/c1cccc(C)n1)=[S]=[Cu].CS[C@H]([S-])[N-]/N=C/c1cccc(C)n1`, for which the Potency in assay [1] was over 11.4 µM; in [9], 0.631 µM (active); in assay [11] it was 0.199 µM (active). Moreover, the activity change, negative = inhibition in [3] was -102% (active); in assay [6], -6.87% [at 11.4 µM]. Moreover, in [7], the call was inactive. Besides, the activity change, positive = activation in [8] was -73.3% [at 11.4 µM].
